Hit rate of the full screen: of about 410,000 compounds, about 7,200 (1.8%) were called active. Where a call stands in place of a potency, no number is given. Not shown: some 7% with an inconclusive outcome. For the sample, actives were picked, then their nearest neighbours and some compounds at random. Unmarked numbers belong to inactive results. The call rests on the fitted dose curve; in most records, active means well fitted activation curve with a large enough effect; inconclusive means small, poorly fitted or top-dose-only effect, or another doubt; inactive means no such curve, though single readings can be large or run the other way.
assay: qHTS of TDP-43 Inhibitors; conditions: TDP-43 expressing yeast growth rescue, BacTiter-Glo, 24 h; series mostly up to 46.1 µM; further: nearly all actives have a fitted effect of over 50% in size
Summary of the method: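 Readout is BacTiter-Glo luminescence of cell growth, so inhibitors register as activators. TDP-43-expressing yeast at OD600=0.02 in galactose medium, after raffinose pregrowth to mid-log, were incubated with compound for 24 hr at 30 deg C.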
Potency means the concentration at half of the fitted maximal effect.

SMILES	growth rescue (activation)	Potency
CCc1ccccc1NC(=O)c1cc(-c2ccc3c(c2)OCO3)on1	–	inactive
Cc1cc([N+](=O)[O-])c(N2CCC[C@@H]2C(=O)O)c([N+](=O)[O-])c1	–	inactive
Cc1ccc(S(=O)(=O)NCc2cn3ccsc3n2)c(C)c1	–	inactive
CSc1cccc(NC(=S)N(C(C)C)C(C)c2ccccn2)c1 (centres undefined)	-6.51% [at 9.22 µM]	–
O=C(CO/N=C/c1ccccc1OC(F)F)NC1CCCC1	26.6% [at 9.22 µM]	–
O=C(Nc1cccc(NC(=O)c2ccco2)c1)c1cnccn1	–	12.6 µM (active)
O=C(Nc1ccccc1C(=O)O)c1ccc(N2C(=O)C3CC=CCC3C2=O)cc1 (centres undefined)	–	inactive
COc1cccc(CNC(=O)Cn2ncn3c(cc4ccccc43)c2=O)c1	–	inactive
CC(C)(C)c1ccc(Oc2ccc(N)cc2)cc1	–	35.5 µM (active)
CCN1CCN(c2ncnc3c2cnn3-c2ccc(C)c(C)c2)CC1	–	inactive
CC(C)Oc1cc(F)ccc1-c1cc(C(=O)Nc2ccc(F)cc2)[nH]n1	–	inactive
O=C(CCc1nc(CN2CCN(S(=O)(=O)c3ccc(Br)cc3)CC2)no1)N1CCCCC1	–	inactive
Cc1ccc(-c2ccc(CN3C(C(C)C)C(=O)N(Cc4cn(CCC5OCCO5)nn4)CCS3(=O)=O)cc2)cc1 (centres undefined)	–	31.6 µM (active)
Cc1ccc(CNC(=O)CCC(=O)N2CC(C)Sc3ccccc32)cc1 (centres undefined)	–	inactive
COc1cccc(-c2cc(C(=O)N3CCN(c4ccccc4OC)CC3)no2)c1	–	22.4 µM (active)
COc1ccc(-c2cc(C(F)(F)F)nc(S(C)(=O)=O)n2)cc1OC	–	10 µM (active)
Cc1ccc(C(=O)OCc2nc(N)nc(Nc3ccccc3C)n2)cc1	–	12.6 µM (active)
Cc1nn(CC(=O)N2CCN(c3cccc(C(F)(F)F)c3)CC2)c(=O)c2cc3sccc3n12	–	inactive
CS(=O)(=O)N(CC(=O)Nc1ccc(F)cc1)C1CCCCC1	–	inactive
CCCCC12CN3CC(C)(CN(C1)C3c1ccc(O)c(OC)c1)C2=O (centres undefined)	–	inactive
COC(C[C@H](O)CC(=O)[C@@H](C)OCc1ccccc1)OC	–	inactive
Cc1cccc(-n2c(C)cc(/C=N/NC(N)=S)c2C)c1	–	35.5 µM (active)
Cc1nc2ccc(C(=O)N3CCSCC3)cc2s1	–	inactive

SMILES	growth rescue (activation)	Potency
CN(Cc1ccccc1)C(=O)c1cc2c(=O)n(C)c3ccccc3c2s1	–	inactive
COC(=O)c1ccccc1NC(=O)c1ccc(COc2ccccc2Cl)o1	–	inactive
O=C(c1ccco1)n1nc(-c2ccc(Cl)cc2)nc1NCc1ccccc1	–	inactive
Cn1c(C(=O)Nc2cccc(C(F)(F)F)c2)cc2c(=O)n3ccccc3nc21	–	inactive
CCNC(=O)c1cnn(-c2ccccc2)c1-c1ccccc1	–	inactive
CC(=O)Oc1ccc(-c2cccc(C(=O)N3CCCCC3)c2)cc1	-16% [at 1.82 µM]	–
COc1ccc2c(CNCCc3ccccc3C)c(C(=O)O)n(Cc3ccccc3C)c2c1	–	inactive
O=S(=O)(NC1CC2CCC1C2)c1ccc(Cl)cc1 (centres undefined)	–	7.08 µM (active)
Cc1ccccc1C(=O)O	–	inactive
COc1ccccc1CCC(=O)NNC(=O)c1ccncc1	–	inactive
Cc1nc2nc(NCc3cccc(Br)c3)[nH]n2c(=O)c1Cc1ccccc1	–	inactive
Cc1ccc(-c2cn3c(n2)sc2cc(C(=O)NCc4cccs4)ccc23)c(C)c1	-0.34% [at 9.22 µM]	–
CCCSc1ncc(Cl)c(C(=O)Nc2sc3c(c2C(=O)NCCOC)CCCC3)n1	–	inactive
O=C(NCc1ccc(F)cc1)c1ccc(Cn2c(SCc3ccc(F)cc3)nc3cccnc32)cc1	–	inactive
COC(=O)c1sc2ncccc2c1-n1c(C)ccc1C	–	inactive
CCc1ccc(Nc2n[n+](-c3ccccc3)c(-c3cccc(Cl)c3Cl)s2)cc1	–	35.5 µM (active)
CCCCNC(=O)CSc1nc2cc3c(cc2c(=O)n1CCCCCC(=O)NCc1ccc2c(c1)OCO2)OCO3	–	inactive
Cc1ccc2onc(CC(=O)N3CCN(c4ccc(Cl)cc4)CC3)c2c1	–	20 µM (active)
Cc1oc2cc([N+](=O)[O-])c(O)c([N+](=O)[O-])c2c1C(=O)c1ccc(Br)cc1	-43.2% [at 9.22 µM]	–
Cc1cccc(N2CCN(S(=O)(=O)c3ccc4[nH]c5c(c4c3)CCCCC5)CC2)c1C	–	inactive
Cc1ccc(-c2nn3c(=O)cc(CN4CCN(S(=O)(=O)c5ccc(Cl)cc5)CC4)nc3s2)cc1	–	inactive
Cc1ccccc1S(=O)(=O)NC(=O)C1(C)CCN1C(=O)Cc1ccc(Cl)cc1Cl (centres undefined)	–	inactive
O=C(NCCc1ccc(Cl)cc1)c1ccc2nc(CCc3ccccc3)oc2c1	–	inactive

SMILES	growth rescue (activation)	Potency
Cc1ccc(C(=O)COC(=O)CCCC(=O)NC2CCCCC2)cc1[N+](=O)[O-]	–	inactive
O=C(c1cnn(-c2ccc(F)cc2)c1-n1cccc1)N1CCN(c2ccc(F)cc2)CC1	–	25.1 µM (active)
COc1ccccc1CNC(=O)C(Cc1ccccc1)NS(=O)(=O)c1ccc2c(c1)oc(=O)n2C (centres undefined)	–	inactive
S=c1[nH]nc(Nc2ccccc2)s1	–	inactive
CCOc1ccc(C(=O)/C=C/c2cn(CC(O)CN3CCCCCC3)c3ccccc23)cc1 (centres undefined)	–	inactive
CCCc1nc2c3ccccc3ccn2c1Cc1ccccc1C(F)(F)F	–	inactive
CCOCCCn1c(SCC(=O)Nc2ccc(CC)cc2)nc2ccccc2c1=O	–	inactive
CC1CCC2(CC1)N=C(c1ccccc1)C(=O)N2CC(=O)Nc1ccc(F)c(Cl)c1 (centres undefined)	–	inactive
COc1ccccc1N1CCN(c2ccc([N+](=O)[O-])nc2)CC1	–	inactive
COc1cc(C(F)(F)F)c(C(=O)N(C)c2ccc(Cl)cc2)cn1	-13.9% [at 1.82 µM]	–
COc1ccc(NC(=O)c2cc3cc(C)ccc3n2C)cc1	2.24% [at 9.22 µM]	–
COc1ccc(CCNC(=O)C(=O)NCC(c2ccco2)S(=O)(=O)c2cccs2)cc1OC (centres undefined)	–	inactive
COc1ccc(NC(C)=O)cc1NC(=O)CN1CCN(c2ccc(F)cc2)CC1	–	inactive
CCn1nccc1C(=O)Nc1ccc(Cl)c(Cl)c1	–	17.8 µM (active)
CCCCc1c(-c2ccc(Br)cc2)ncn1CCc1ccccc1OC	–	inactive
O=C(NC1CCN(Cc2ccccc2)CC1)c1ccc(Cn2c(=O)c3ccccc3n(Cc3cccc(F)c3)c2=O)cc1	–	inactive
Cc1ccc(-c2nc3c(Cl)cc(C(F)(F)F)cn3c2Cc2cccc(Cl)c2)cc1	–	inactive
COc1ccc(C2(Nc3cccc(F)c3)C(=O)c3ccccc3C2=O)cc1	–	inactive
COc1ccc(SCc2cc(=O)c3ccc(C)c(C)c3[nH]2)cc1	–	inactive
COc1ccc(C(=O)c2oc3ccccc3c2NC(=O)COc2cccc(C)c2)cc1	9.29% [at 9.22 µM]	–
CC1Cc2ccccc2N1C(=O)Cn1cnc2ccccc2c1=O (centres undefined)	–	inactive
Cc1ccc(Cn2c(C)c(C(=O)NCc3ccccc3C(F)(F)F)sc2=O)cc1	–	15.8 µM (active)
COc1ccc(-c2cn3nc(N4CCC(C(=O)Nc5cccc(C)c5C)CC4)sc3n2)cc1	–	inactive
